Screen size: about 350,000 compounds; about 7,000 (2%) were called active. Shown is part of a subset that was picked to be rich in actives. A number with no mark means an inactive call. Cut-off read from the data, not from the text of the source: active = activation above about 40%; inconclusive = no clear call, values can overlap the other calls; inactive = below that.
Assay: Bmi1 luciferase reporter increase in mESCs, primary screen, esBAF inhibitor project, mouse ES cells, Bmi1 luciferase knock-in, single point (AID 602393);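 note: 0% = median of the plate's neutral control wells and 100% = double that signal; a rise in the Bmi1 reporter signal indicates esBAF inhibition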
Conditions: 24 h, at 12.5 µM, stronger effect = higher value, 100% = twice the neutral-well signal

Compound | reporter increase
Cc1ccc(OCC(=O)NCCCNC(=O)c2cccnc2)cc1C | -1.38%
O=C1c2ccccc2C(=O)N1CCCCCCN1C(=O)c2ccccc2C1=O | 5.74%
CCCN1C[C@H](C)[C@@H](OC)CN(C)C(=O)c2ccc(NC(=O)C3CCOCC3)cc2OC[C@H]1C | -2.07%
COc1ccc(NC(=O)N(C)C[C@H]2OCCCC[C@H](C)Oc3ccc(NS(C)(=O)=O)cc3C(=O)N([C@H](C)CO)C[C@@H]2C)cc1 | 3.29%
Cc1cccc(C(=O)Nc2ccc(Oc3cnccn3)cc2)c1 | 45% (active)
O=C(Nc1n[nH]c(C(F)(F)F)n1)c1cccs1 | -2.17%
O=C(NCc1ccccc1)C1CCN(C(=O)Cc2ccccc2)CC1 | 1.43%
CCOc1cc(/C=C2\SC(N3CCCCC3)=NC2=O)ccc1O | 30.3%
COc1cccc(NC(=O)CC2C(=O)NCCN2C(=S)Nc2ccc(F)cc2)c1 (centres undefined) | 3.78%
O=C(CSCc1cccs1)N1CCCC1 | 33.4%
CC(C)NC(=O)Nc1ccc2c(c1)C(=O)N([C@@H](C)CO)C[C@H](C)[C@@H](CN(C)C(=O)Nc1ccc(F)cc1)OCCCC[C@H](C)O2 | 11.9%
O=C(/C=C/c1ccc(Cl)cc1Cl)NCc1ccco1 | 44.2% (active)
C[C@H]1CN([C@@H](C)CO)C(=O)CCCn2nncc2CO[C@H]1CN(C)Cc1ccc2c(c1)OCO2 | 0.657%
CC(c1ccccn1)N(C)C(=O)c1ccc2nc(Cc3cccc(Cl)c3)oc2c1 (centres undefined) | 73.4% (active)
O=C(C[C@@H]1C[C@@H]2c3cc(NC(=O)Cc4ccncc4)ccc3O[C@@H]2[C@H](CO)O1)NCc1cccc(F)c1 | -1.25%
CN(C)CC(=O)Nc1ccc2c(c1)[C@H]1C[C@@H](CC(=O)NCc3ccccn3)O[C@@H](CO)[C@H]1O2 | -2.09%
COc1ccc(C(C)(O)c2nc(-c3ccc(C)c(C)c3)cs2)cc1 (centres undefined) | -1.35%
CO[C@H]1CN(C)C(=O)c2cc(NC(=O)Nc3ccccc3)ccc2OC[C@@H](C)N(C(=O)Nc2c(C)noc2C)C[C@@H]1C | 3.56%
CCOc1c2ccc(C(=O)NCc3ccc4c(c3)OCO4)cc2nn1C | -7.4%
O=C(C1CCC(=O)N(C2CC2)C1)N1CCN(c2ccc(Cl)cc2)CC1 (centres undefined) | -7.88%
CC(C)CC#Cc1cnc2c(c1)C(=O)N([C@H](C)CO)C[C@H](C)[C@@H](CN(C)C(=O)Cc1cccnc1)O2 | -2.07%
Cc1ccc(C)c(N2CCN(C(=O)CCc3nc4ccccc4[nH]3)CC2)c1 | 10.7%
Cc1ccccc1CSc1nnc(-c2cccnc2)n1N | 17.5%
COC(=O)CCc1sc(Nc2ccc(Br)cc2)nc1-c1ccc(OC)cc1 | 3.71%
O=C(CNC(=O)c1cc2c(s1)CCC2)Nc1ccccc1Br | 30.7%
COC(=O)c1sccc1N/N=C(\C)c1ccc(F)c(Cl)c1 | 11.8%
CCOC(=O)c1oc2ccccc2c1NC(=O)c1cccs1 | -0.529%

Compound | reporter increase
CCc1c(C)nc2cc(C)[nH]n2c1=O | -4.73%
C#CCSc1nnc(-c2sc3ccccc3c2Cl)o1 | 51% (active)
COc1ccc(S(=O)(=O)N(C)C[C@H]2OCCCC[C@H](C)Oc3ccc(NC(=O)Nc4ccc(F)cc4)cc3C(=O)N([C@@H](C)CO)C[C@H]2C)cc1 | 0.828%
O=C(Nc1ccc(OCCO)cc1)c1csc([C@H]2C[C@H](O)[C@@H](CO)O2)n1 | 0.832%
CCOc1ccccc1/C=N/Nc1nc2ccccc2o1 | 25.5%
CC(C)Cc1cc(C(=O)Nc2cc(Br)ccc2O)no1 | 30.6%
CC(C)NC(=O)N[C@H]1C=C[C@H](CC(=O)NCCN2CCCC2)O[C@@H]1CO | -2.39%
COc1ccc(CNC(=O)c2ccc3oc(C(C)C)nc3c2)cc1 | 47.5% (active)
Clc1ccccc1-c1cc(COc2ccc3ccccc3c2)no1 | 9.3%
O=C(Cc1ccc(F)cc1)N/N=C/c1ccc2c(c1)OCO2 | 52.6% (active)
C[C@H](CO)N1C[C@H](C)[C@H](CN(C)CC2CCCCC2)Oc2c(NC(=O)c3cnccn3)cccc2C1=O | -2.88%
CCN(CC)c1ccc(C(=O)OCC(=O)c2ccco2)cc1 | 69.5% (active)
CCCNC(=O)N[C@H]1C=C[C@@H](CC(=O)NC2CCCCC2)O[C@H]1CO | 0.216%
CCC(=O)Nc1ccc(C(=O)NNC(=O)c2ccc(Cl)cc2)cc1 | -4.4%
COc1ccc(CNC(=O)COc2ccccc2C(=O)c2cnn(-c3ccccc3)c2)cc1OC | 75.1% (active)
FC(F)(F)Oc1ccc(NC(=S)NCc2ccccc2)cc1 | -1.5%
CO[C@H]1CN(C)C(=O)c2cc(NS(=O)(=O)c3ccccc3C)ccc2OC[C@@H](C)NC[C@@H]1C | 1.69%
O=C(CC(F)(F)F)N1C[C@H]2[C@@H](c3ccccc31)[C@H](CO)N2C(=O)Cc1cccnc1 | -1.13%
CC(C)(C)C1CCC(=NNC(=O)c2cc(-c3ccccc3)n[nH]2)CC1 (centres undefined) | -0.812%
CCCNC(=O)N(C)C[C@H]1Oc2ncc(-c3ccc(F)cc3)cc2C(=O)N([C@H](C)CO)C[C@H]1C | 1.97%
CCOC(=O)c1c(-c2ccc(-c3ccccc3)cc2)csc1NC(=O)CCC(=O)O | -6.99%
COc1ccc(N=C(C)c2sc3ccccc3c2O)cc1 | 50.4% (active)
CCCNC(=O)C[C@H]1C[C@@H]2c3cc(NC(=O)c4ccc5c(c4)OCO5)ccc3O[C@@H]2[C@@H](CO)O1 | 0.264%
O=C(Nc1ccc2ccccc2c1[N+](=O)[O-])c1ccccc1 | 114% (active)
O=c1c2cc(Br)ccc2nc(-c2cccc(Cl)c2)n1O | -7.05%
O=C(Cc1ccccc1)N/N=C/c1ccc(Cl)cc1Cl | 3%
C[C@@H]1CN([C@@H](C)CO)C(=O)Cc2cc(NC(=O)CCCCCC(=O)Nc3ccccc3N)ccc2O[C@H]1CN(C)Cc1ccc(Cl)c(Cl)c1 | -6.35%

Compound | reporter increase
C[C@@H]1CCCCO[C@H](CN(C)C(=O)Cc2ccccc2)[C@@H](C)CN([C@@H](C)CO)C(=O)c2cc(NC(=O)c3ccccc3)ccc2O1 | -0.116%
CCNC(=O)C[C@@H]1CC[C@H]2[C@@H](COC[C@@H](O)CN2C(=O)c2cc(Cl)cc(Cl)c2)O1 | -3.54%
Cc1ccc(S(=O)(=O)N[C@@H]2CC[C@H](CCn3cc(C4(O)CCCC4)nn3)O[C@H]2CO)cc1 | 1.86%
COc1ccccc1S(=O)(=O)N[C@@H]1CC[C@H](CC(=O)N2CCN(C)CC2)O[C@@H]1CO | 0.975%
C/C=C/c1cnc2c(c1)C(=O)N([C@@H](C)CO)C[C@H](C)[C@H](CN(C)C(=O)CN1CCOCC1)O2 | 1.11%
O=C(NCCCn1ccnc1)c1cc(-c2ccccc2)on1 | 47.2% (active)
CC(=O)N1[C@@H](CO)[C@@H]2c3ccccc3N(S(=O)(=O)c3ccccc3)C[C@@H]21 | 0.543%
Cc1ccc(NC(=O)c2ccc(Oc3ncccn3)cc2)cc1 | 34%
Cc1ccc(-c2csc(NC(=O)C3=COCCO3)n2)cc1C | 43.9% (active)
O=C(CSc1nc2ccccc2[nH]1)c1cccs1 | 79.4% (active)
CCn1c(Cc2ccccc2)nnc1SCc1nc2ccccc2c(=O)[nH]1 | -5.17%
CCCNC(=O)[C@@H]1[C@@H](CO)[C@@H]2Cn3c(ccc(C4=CCCCC4)c3=O)[C@H]1N2CCC | 2.73%
COc1ccc2c(Cl)c(C(=O)NCc3ccco3)sc2c1 | 35.4%
CC1CCCN(CC(=O)Nc2cc(Cl)ccc2Oc2ccccc2)C1 (centres undefined) | 0.159%
COc1ccc(NC(=O)N(C)C[C@H]2Oc3ccc(NC(=O)Cc4cn(C)c5ccccc45)cc3CC(=O)N([C@@H](C)CO)C[C@H]2C)cc1 | -1.83%
O=C(c1ccccc1)N1CCN(c2cc(-c3ccccc3)nc3cc(-c4cccc(Cl)c4)nn23)CC1 | -1.84%
COc1ccc(C2CC(=O)NC(=O)C2)cc1 | -4.89%
COc1ccc([C@H]2CC(=O)C=C(/C=C/c3ccccc3)C2)cc1 | 70.2% (active)
O=C(NC1CCCC1)c1cc(-c2ccccc2)on1 | 18.8%
O=C(C1CCOCC1)N1C[C@H]2[C@@H](c3ccccc31)[C@@H](CO)N2Cc1ccccc1F | 0.141%
O=C(NCCc1ccc(Cl)cc1)c1cccc(N2CCCC2=O)c1 | 54.9% (active)
CC(Cc1cccs1)NC(=O)c1cccc(Cl)c1 (centres undefined) | 59.9% (active)
Cc1ccc(Cc2c(-c3ccco3)nc3ccc(Cl)cn23)cc1 | -7.76%
COc1cccc(-c2cn(CC[C@@H]3CC[C@@H](NC(C)=O)[C@@H](CO)O3)nn2)c1 | -4.15%
CCCNC(=O)C[C@H]1CC[C@H]2[C@@H](COC[C@H](O)CN2C(=O)CC)O1 | 5.31%

Source: PubChem BioAssay AID602393 (Broad Institute, 2012)
